# Test results: the supplement of paper PMC13380429
# Tests used:
# [1] = tested on: Vero E6 infected with SARS-CoV-2; test: morphology score (similarity to uninfected cells); higher = more like uninfected cells; conditions: 24 h
# [2] = tested on: Vero E6 infected with SARS-CoV-2; test: SARS-CoV-2 infection rate relative to infected DMSO; higher = more infection, active = 60 or less; conditions: 24 h
Compound,morphology score [1],SARS-CoV-2 infection rate [2]
CC(C)[N+](C)(CCOC(=O)C1c2ccccc2Oc2ccccc21)C(C)C [propantheline] (10 µM),0.214,99.5% (inactive)
Oc1c(Br)cc(Br)c2cccnc12 [broxyquinoline] (10 µM),0.015,104% (inactive)
CCN(C)C(=O)Oc1cccc([C@H](C)N(C)C)c1 [rivastigmine] (10 µM),0.136,101% (inactive)
O=[N+]([O-])c1cncn1CCN1CCOCC1 [nimorazole] (10 µM),0.0962,91.5% (inactive)
CC(=O)[C@H]1CC[C@H]2[C@@H]3CC[C@H]4C[C@H](O)CC[C@]4(C)[C@H]3CC[C@]12C [allopregnanolone] (10 µM),0.0997,103% (inactive)
O=C1c2ccccc2C(Cc2ccnc(F)c2)(Cc2ccnc(F)c2)c2ccccc21 (10 µM),-0.17,113% (inactive)
C=C1/C(=C\C=C2/CCC[C@]3(C)[C@@H]([C@H](C)/C=C/[C@H](C)C(C)(C)O)CC[C@@H]23)C[C@@H](O)C[C@@H]1O [ercalcitriol] (10 µM),0.0324,97.5% (inactive)
S=C(S)N1CCCC1 [pyrrolidine-dithiocarbamate] (0.833333 µM),0.106,98% (inactive)
NC(=O)[C@H]1CCS[C@@H]2C[C@]3(CCCN3C(=O)Cc3ccc(NC(=O)COc4ccc(Cl)cc4Cl)cc3)C(=O)N12 (10 µM),-0.263,111% (inactive)
O=C1C(Cl)=C(NCCN2CCOCC2)C(=O)c2ncccc21 (0.833333 µM),0.143,94% (inactive)
COC(=O)Nc1nc2cc(C(=O)c3cccs3)ccc2[nH]1 [nocodazole] (0.833333 µM),0.025,104% (inactive)
COc1cc(-n2cnc3cc(-c4ccc(Cl)cc4)sc3c2=O)ccc1OCCN1CCCC1 (10 µM),0.52,53% (active)
Nc1cc(-c2ccncc2)c[nH]c1=O [amrinone] (10 µM),0.00166,112% (inactive)
CCCCOc1ccc(C(=O)CCN2CCCCC2)cc1 [dyclonine] (10 µM),0.347,91.5% (inactive)
C#C[C@]1(OC(C)=O)CC[C@H]2[C@@H]3CCC4=C[C@@H](OC(C)=O)CC[C@@H]4[C@H]3CC[C@@]21C [ethynodiol-diacetate] (10 µM),-0.0396,113% (inactive)
COc1ccc(S(=O)(=O)Nc2cc(Cl)cc(Cl)c2OC)cc1N1CCNCC1 (10 µM),0.132,97.5% (inactive)
Oc1nc(O)c2nc(O)[nH]c2n1 [uric-acid] (10 µM),-0.0319,106% (inactive)
CN(C)[C@@H]1C(O)=C(C(N)=O)C(=O)[C@@]2(O)C(O)=C3C(=O)c4c(O)ccc(Cl)c4[C@@](C)(O)[C@H]3C[C@@H]12 (10 µM),0.129,102% (inactive)
O=S(=O)(O)c1ccc2[nH]c(-c3ccccc3)nc2c1 [phenylbenzimidazole-sulfonic-acid] (10 µM),0.087,104% (inactive)
NC/C(=C/F)CCc1ccc(F)cc1 [mofegiline] (10 µM),-0.0471,115% (inactive)
CCCCOC(=O)c1ccccc1Nc1cccc(C(F)(F)F)c1 [ufenamate] (10 µM),0.129,100% (inactive)
c1cncc(CN2CCC(n3ncc4c(N5CCOCC5)nc(-c5ccc6[nH]ccc6c5)nc43)CC2)c1 (0.833333 µM),0.491,69% (inactive)
COc1ccc(F)c(F)c1C(=O)c1cnc(NC2CCN(S(C)(=O)=O)CC2)nc1N (10 µM),-0.352,118% (inactive)
N#Cc1ccc2[nH]c(O)c(-c3ccc(CN4CCOCC4)cn3)c2c1 (10 µM),-0.238,100% (inactive)
CN(C)CCCCSC(=N)N (10 µM),0.0735,100% (inactive)
CC(O)(CS(=O)(=O)c1ccc(F)cc1)C(=O)Nc1ccc(C#N)c(C(F)(F)F)c1 (stereo not given) [bicalutamide] (10 µM),-0.00454,114% (inactive)
Nc1ncnc2c1ncn2[C@@H]1O[C@H](COP(=O)(O)O)[C@@H](O)[C@H]1O [adenosine-phosphate] (10 µM),-0.114,113% (inactive)
COc1cc(N2CCC(N3CCN(C)CC3)CC2)ccc1Nc1ncc(Cl)c(Nc2ccccc2P(C)(C)=O)n1 [brigatinib] (0.833333 µM),-0.178,105% (inactive)
COC(=O)/C=C/C(=O)N[C@@H]1CC[C@@]2(O)[C@H]3Cc4ccc(O)c5c4[C@@]2(CCN3CC2CC2)[C@H]1O5 [beta-funaltrexamine] (10 µM),0.0225,99% (inactive)
CC(C(=O)O)c1cccc(Oc2ccccc2)c1 (stereo not given) [fenoprofen] (10 µM),0.0202,108% (inactive)
